Screening results as filed in PubChem BioAssay.
DT40 TDP1 no CPT: qHTS for Inhibitors of human tyrosyl-DNA phosphodiesterase 1 (TDP1): qHTS in cells in absence of CPT; DT40 Tdp1-/- hTDP1 cells, no CPT, ATP luminescence, 48 h; Potency, µM (highest dose often 46.2 µM), usual class: inhibitors; 420,000 compounds, 15% hits; AID 686978, 2013; also: nearly all actives have a fitted effect of over 55% in size
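Camptothecin absent (DMSO only). Human TDP1-complemented DT40 knockout cells, 400 cells/well, 37 °C for minimum 48 hr; ATP measured via CellTiter-Glo, 30 min dark incubation, luminescence.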
IL-1B inflam inh: qHTS for Inhibitors of Inflammasome Signaling: IL-1-beta AlphaLISA Primary Screen; THP-1 LPS/ATP IL-1B secretion, AlphaLISA, 16 h; stronger effect = lower value; activity change, % at 57.5 µM; 360,000 compounds, 4.7% hits; in the data active = activity change below about -50%; inconclusive = mostly about -30% to -49%
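THP-1 cells pretreated 1 hr with compounds (up to 57.5 uM final), then stimulated with LPS (250 ng/mL final) plus ATP (1.25 mM final); secreted IL-1B measured by AlphaLISA after 16 hr, decreased signal indicating inhibition.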
TDP1 cell CPT: qHTS for Inhibitors of human tyrosyl-DNA phosphodiesterase 1 (TDP1): qHTS in cells in presence of CPT; Potency, µM (series often up to 46.2 µM), hits mostly inhibitors; 420,000 compounds, 12% hits; chicken DT40 Tdp1-/-;hTDP1 cells + 20 nM CPT, ATP luminescence, 48 h; AID 686979, 2013; also: nearly all actives have a fitted effect of over 55% in size
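Chicken DT40 Tdp1-/- cells complemented with human TDP1, 400 cells/well, exposed to compounds plus 20 nM camptothecin for at least 48 h at 37 C; viability read as ATP content by CellTiter-Glo luminescence.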
HT1080 IDH1KD tx: qHTS for induction of synthetic lethality in tumor cells producing 2HG: qHTS for the HT-1080-IDH1KD cell line. HT-1080 IDH1 knockdown viability, ATP luminescence, 48 h. Potency, µM (doses to about 46.1 µM), usual class: cytotoxic. 360,000 compounds, 2% hits. AID 686971, 2013
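Assay cells: HT-1080 with IDH1 knockdown, 750 per well, RPMI/5% FBS. Exposure: 48 h at 37 °C following 2 h pre-incubation. Read: CellTiter-Glo luminescence; fitted concentration-response, curve class assigned.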
HT1080NT lethal: qHTS for induction of synthetic lethality in tumor cells producing 2HG: qHTS for the HT-1080-NT fibrosarcoma cell line. 360,000 compounds, 1.6% hits. Potency, µM (doses to about 46.1 µM), usual class: cytotoxic. HT-1080-NT fibrosarcoma viability, CellTiter-Glo ATP luminescence, 48 h;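 also: NT is the 2HG producing partner of a matched IDH1 knockdown line; nearly all actives have a fitted effect of over 55% in size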
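Compounds were tested in concentration-response format on HT-1080-NT cells for 48 hours at 37 degrees C. Cell viability came from CellTiter-Glo luminescence; curves were classified by r2, response magnitude and activity.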
Numbers stand for hits; ! = not active in a repeat; [ ] = another dose, or the depositor's remark. This is a sample that favours compounds with a hit; in the whole collection about 19% have one here. Unless noted, calls follow the shape of the dose curve; as a rule, active = well fitted curve in the direction sought with a large enough effect; inconclusive = small, poorly fitted or top-dose-only effect, or another doubt; inactive = no such curve, though single readings can be large; an effect the other way counts as inactive or inconclusive.

`CC(C)c1ccc(C2=CC(c3cccc(Cl)c3)n3c(nc4ccccc43)N2)cc1` (centres undefined) gave DT40 TDP1 no CPT 16µM and TDP1 cell CPT inconclusive.
CCCn1c(SCC(=O)N2CCN(c3ccccc3)CC2)nc2ccccc2c1=O was read as DT40 TDP1 no CPT inconclusive, IL-1B inflam inh inactive, TDP1 cell CPT inconclusive, HT1080 IDH1KD tx inactive and HT1080NT lethal inactive.
CN1/C(=C\C(=O)c2cccc(S(=O)(=O)N3CCCCC3)c2)C(C)(C)c2ccccc21 was read as DT40 TDP1 no CPT inconclusive, IL-1B inflam inh inactive, TDP1 cell CPT inconclusive, HT1080 IDH1KD tx inactive and HT1080NT lethal inactive.
`Cc1cc(C)cc(OCC(=O)NCC2(N3CCOCC3)CCCCC2)c1` gave DT40 TDP1 no CPT 26µM and TDP1 cell CPT inconclusive.
c1ccc(Cn2nnnc2C(c2cccs2)N2CCCCCC2)cc1 (centres undefined) was read as DT40 TDP1 no CPT inactive, IL-1B inflam inh inactive, TDP1 cell CPT inactive, HT1080 IDH1KD tx inactive and HT1080NT lethal inactive.
COc1ccc(C(=O)Nc2ccnn2C2CCN(C(=O)c3cnsn3)CC2)cc1 was read as DT40 TDP1 no CPT inactive, IL-1B inflam inh inactive, TDP1 cell CPT inactive, HT1080 IDH1KD tx inactive and HT1080NT lethal inactive.
`O=C(Nc1ccc(N2CCCC2)c(Cl)c1)c1ccc([N+](=O)[O-])o1` gave DT40 TDP1 no CPT 18.4µM, IL-1B inflam inh -109.4, TDP1 cell CPT 8.2µM, HT1080 IDH1KD tx 5.8µM and HT1080NT lethal 5.8µM.
Screening Cc1noc(C)c1S(=O)(=O)N(C)C[C@H]1Oc2ccc(NC(=O)CCC(F)(F)F)cc2C(=O)N([C@H](C)CO)C[C@@H]1C returned DT40 TDP1 no CPT inactive, IL-1B inflam inh inactive, TDP1 cell CPT inactive, HT1080 IDH1KD tx inactive and HT1080NT lethal inactive.
Screening COC1CCCN(C(=O)c2ccc3nc(Cc4cccc(Cl)c4)oc3c2)C1 (centres undefined) returned DT40 TDP1 no CPT inconclusive, IL-1B inflam inh inactive, TDP1 cell CPT inactive, HT1080 IDH1KD tx inactive and HT1080NT lethal inactive.
O=C(c1ccncc1)N(c1ccc2oc3c(c2c1)CCCC3)S(=O)(=O)c1cccc([N+](=O)[O-])c1 was read as DT40 TDP1 no CPT inconclusive, IL-1B inflam inh inactive, TDP1 cell CPT inactive, HT1080 IDH1KD tx inconclusive and HT1080NT lethal inconclusive.
COc1cc(C=O)ccc1OCCOCCOc1ccc(Cl)cc1Cl was read as DT40 TDP1 no CPT 15µM, IL-1B inflam inh inconclusive, TDP1 cell CPT inconclusive, HT1080 IDH1KD tx inactive and HT1080NT lethal inactive.
`CCCCN(CC)CCNC(=O)c1cc2c(-c3ccccc3F)nn(C)c2s1` gave DT40 TDP1 no CPT inconclusive, TDP1 cell CPT 16.4µM, HT1080 IDH1KD tx inconclusive and HT1080NT lethal inconclusive.
`CC1CCC2(CC1)NC(=O)N(CC(=O)N1CCN(c3ccccc3)CC1)C2=O` (centres undefined) gave DT40 TDP1 no CPT inactive, IL-1B inflam inh inactive, TDP1 cell CPT inactive, HT1080 IDH1KD tx inactive and HT1080NT lethal inactive[9.24 µM].
Screening O=C(C[C@H]1C/C=C\C[C@H](NC(=O)OCC2c3ccccc3-c3ccccc32)C(=O)OC[C@@H]2CCCN2C1=O)NCCO returned DT40 TDP1 no CPT 5.8µM, IL-1B inflam inh inactive, TDP1 cell CPT 4.1µM, HT1080 IDH1KD tx inactive and HT1080NT lethal inactive.
For CCCc1ccc(C2=Nn3c(nnc3C(C)C)SC2)cc1 the results were DT40 TDP1 no CPT inconclusive, IL-1B inflam inh -90.8, TDP1 cell CPT inconclusive, HT1080 IDH1KD tx inconclusive and HT1080NT lethal inconclusive.
Screening CCCCNC(=O)C1C(c2ccc(C(F)(F)F)cc2)=Nc2ccccc2N1C(=O)c1cccc2ccccc12 (centres undefined) returned DT40 TDP1 no CPT inconclusive, IL-1B inflam inh inactive, TDP1 cell CPT inconclusive, HT1080 IDH1KD tx inactive and HT1080NT lethal inactive.
OCCN1CCN(c2ncnc3sc(-c4ccccc4)cc23)CC1 was read as DT40 TDP1 no CPT 14.6µM, IL-1B inflam inh -93.3, TDP1 cell CPT inconclusive, HT1080 IDH1KD tx inconclusive and HT1080NT lethal 18.4µM.
`CCOc1cccc(C(=O)NNC(=O)C2C3C=CC(C3)C2C(=O)O)c1` (centres undefined) gave DT40 TDP1 no CPT inactive, IL-1B inflam inh inactive, TDP1 cell CPT inactive, HT1080 IDH1KD tx inactive and HT1080NT lethal inactive.
O=C(Cn1nnc(-c2cccs2)n1)Nc1ccccc1C(F)(F)F was read as DT40 TDP1 no CPT inactive, IL-1B inflam inh inactive, TDP1 cell CPT inactive, HT1080 IDH1KD tx inconclusive and HT1080NT lethal inactive.
Screening COc1cc(S(=O)(=O)N(Cc2ccc(C)cc2)C2CCCCC2)ccc1-n1cnnn1 returned DT40 TDP1 no CPT 23µM, IL-1B inflam inh inactive, TDP1 cell CPT inconclusive, HT1080 IDH1KD tx inactive and HT1080NT lethal inactive.
Screening CCOC(=O)C1(CCCc2ccccc2)CCN(C(=O)c2n[nH]c(CC)c2C)CC1 returned DT40 TDP1 no CPT 13µM, IL-1B inflam inh inconclusive, TDP1 cell CPT 23.1µM, HT1080 IDH1KD tx inactive and HT1080NT lethal inactive.
Screening O=C(/C=C/c1ccco1)Nc1nc(-c2ccccc2)cs1 returned DT40 TDP1 no CPT inconclusive, IL-1B inflam inh inactive, TDP1 cell CPT inactive, HT1080 IDH1KD tx inactive and HT1080NT lethal inactive.
Screening O=c1c(C(c2ccccc2)c2c(O)sc3ccccc3c2=O)c(O)sc2ccccc12 returned DT40 TDP1 no CPT inactive, IL-1B inflam inh inactive, TDP1 cell CPT inactive, HT1080 IDH1KD tx inactive[9.24 µM] and HT1080NT lethal inactive.
For CCOc1ccc2nc(NC(=O)COC)sc2c1 the results were DT40 TDP1 no CPT inactive, IL-1B inflam inh inactive, TDP1 cell CPT inactive, HT1080 IDH1KD tx inactive and HT1080NT lethal inactive.
`Nc1[nH]c(=S)nc2nnsc12` gave DT40 TDP1 no CPT 11µM and TDP1 cell CPT 11µM.
For CCC1(CC)C(=O)NC(=O)NC1=NCCc1c[nH]c2ccccc12 the results were DT40 TDP1 no CPT inactive, IL-1B inflam inh inactive, TDP1 cell CPT inactive, HT1080 IDH1KD tx inactive and HT1080NT lethal inactive[9.24 µM].
`S=c1[nH]nc(-c2ccccc2)n1/N=C/c1ccc(-c2ccccc2Cl)o1` gave DT40 TDP1 no CPT 13µM, IL-1B inflam inh inactive, TDP1 cell CPT inconclusive, HT1080 IDH1KD tx inconclusive and HT1080NT lethal inactive.
Screening Cc1cc(C)cc(NC(=O)Cn2c(C(F)(F)F)nc3ccccc32)c1 returned DT40 TDP1 no CPT inactive and TDP1 cell CPT inactive.
`CCOc1ccc(NC(=O)Cn2c(=O)n(Cc3ccco3)c(=O)c3ccc(C(=O)NC4CCCC4)cc32)cc1` gave DT40 TDP1 no CPT inactive and TDP1 cell CPT inconclusive.
Screening O=C(O)CCc1nc(-c2ccccc2)no1 returned DT40 TDP1 no CPT inactive, IL-1B inflam inh inactive, TDP1 cell CPT inactive, HT1080 IDH1KD tx inactive and HT1080NT lethal inactive.
For CCc1nc2c(OCCn3cccc3)cccn2c1N(C)C(=O)c1ccc(OC)cc1 the results were DT40 TDP1 no CPT inactive, IL-1B inflam inh inactive, TDP1 cell CPT inactive, HT1080 IDH1KD tx inactive and HT1080NT lethal inactive.
O=C(Nc1ccc(F)cc1)C(c1ccnc2ccccc12)N1CCN(C(=O)c2ccco2)CC1 (centres undefined) was read as DT40 TDP1 no CPT inactive, IL-1B inflam inh inactive, TDP1 cell CPT inactive, HT1080 IDH1KD tx inactive and HT1080NT lethal inactive.
`C=C1C(=O)O[C@@H]2[C@H]1[C@@H](OC(=O)/C(C)=C/C)C/C(C)=C\C(=O)/C=C(\C)[C@@H]2O` gave DT40 TDP1 no CPT 2.1µM, IL-1B inflam inh -102, TDP1 cell CPT 1.5µM, HT1080 IDH1KD tx inconclusive and HT1080NT lethal inconclusive.
Screening COc1ccc(C2=CC(c3ccc(F)cc3)n3nnnc3N2)cc1 (centres undefined) returned DT40 TDP1 no CPT 18.4µM, IL-1B inflam inh inconclusive, TDP1 cell CPT inconclusive, HT1080 IDH1KD tx inactive[9.24 µM] and HT1080NT lethal inactive.
